Source: PubChem BioAssay
This excerpt belongs to a sample that is enriched for hits.
C diff growth: C. difficile growth inhibitors, primary screen, HTS. Clostridium difficile clinical isolate growth, OD600, 24 h; active compounds read low. AID 1259249, 2017. 86,000 tested, 0.25% active. growth activity, negative = inhibition, % at 16 µg/mL (by protocol);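 active = mean growth activity at or below -80% and every replicate also at or below -80%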;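 note: 0% = DMSO wells and -100% = levofloxacin 16 µg/mL wells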
* marks the source's active call; other numbers are inactive results; ! = not confirmed by another sample.

SMILES	C diff growth
CC(C)CC#Cc1ccc([C@H]2[C@@H](CO)N3CCCCN(C(=O)Nc4ccccc4)C[C@@H]23)cc1	-13
CN1c2ccc(C3=CCCCC3)cc2[C@H]2[C@H](CCN2C(=O)C2CC2)[C@@H]1CO	26
Cc1ccccc1-c1ccc(C2[C@H]3CNC[C@@H]2N3C(=O)Nc2ccc(C(F)(F)F)cc2)cc1 (some centres undefined)	-96*
Fc1cccc(CN2C[C@@H]3N[C@H](C2)C3c2ccc(/C=C/c3ccccc3)cc2)c1 (some centres undefined)	-100*!
COc1ccccc1S(=O)(=O)N1C[C@@H]2N[C@H](C1)C2c1ccc(-c2ccccc2C)cc1 (some centres undefined)	49
CC(C)CC#Cc1ccc([C@@H]2[C@H]3CN(C(=O)Nc4ccccc4)CCCCN3[C@H]2CO)cc1	57
CO[C@@H]1CN(C)C(=O)c2ccc(NC(=O)Nc3ccc(F)cc3)cc2OC[C@H](C)NC[C@@H]1C	-2
COc1ccc2c3c([nH]c2c1)[C@@H](CO)NCC31CN(S(=O)(=O)c2ccccc2)C1	-8
C[C@@H]1CCCCO[C@@H](CN(C)C(=O)CCC(F)(F)F)[C@H](C)CN([C@@H](C)CO)C(=O)c2cc(NS(=O)(=O)c3ccc(Cl)cc3)ccc2O1	-5
O=C(C[C@@H]1CC[C@@H]2[C@H](COC[C@@H](O)CN2C(=O)Nc2ccc(Cl)c(Cl)c2)O1)NCc1ccc(F)cc1	-16
COc1ccc(C#Cc2ccc([C@@H]3[C@@H](CO)N4CCCCN(Cc5ccccc5F)C[C@H]34)cc2)cc1	-97*
C[C@@H]1CN([C@@H](C)CO)C(=O)c2c(c3ccccc3n2C)-c2ccccc2CO[C@@H]1CN(C)C(=O)c1cc(Cl)cc(Cl)c1	-4
C[C@H]1CCCCO[C@H](CN(C)Cc2ccc3c(c2)OCO3)[C@@H](C)CN([C@@H](C)CO)C(=O)c2cc(NC(=O)Nc3ccc(C(F)(F)F)cc3)ccc2O1	-67
COc1ccc(OC)c(NC(=O)CN=[N+]=[N-])c1	-12
O=C(C[C@@H]1CC[C@H]2[C@@H](COC[C@H](O)CN2Cc2ccccc2)O1)N[C@@H]1CCN(Cc2ccccc2)C1	-2
O=C(NC[C@@H]1CC[C@H]2[C@H](CN2Cc2cc(-c3ccccc3)on2)O1)c1ccc2c(c1)OCO2	-16
COc1ccccc1CN1C[C@@H]2N[C@H](C1)C2c1ccc(-c2ccccc2)cc1 (some centres undefined)	32
COc1ccc2c3c([nH]c2c1)[C@H](CO)N(C(=O)c1ccc(F)cc1)CC31CN(C(=O)Nc2ccc(F)cc2)C1	13
N#Cc1cccc(-c2ccc3c(c2)[C@@H]2[C@@H](CCN2Cc2ccc4c(c2)OCO4)[C@@H](CO)N3)c1	-98*
COc1ccc(C#Cc2ccc([C@@H]3[C@H]4CN(C(=O)Nc5cccc(F)c5)CCCCN4[C@H]3CO)cc2)cc1	53
O=C(Nc1cccc(F)c1)N1CCCCN2[C@H](C1)[C@@H](c1ccc(C#Cc3ccccc3)cc1)[C@@H]2CO	3
COc1cc(CN2C[C@@H]3N[C@H](C2)C3c2ccc(-c3cccc(OC)c3)cc2)cc(OC)c1 (some centres undefined)	47
CC(C)CC#Cc1ccc2c(c1)O[C@@H](CN(C)C(=O)Nc1ccccc1F)[C@H](C)CN([C@@H](C)CO)S2(=O)=O	-23
CCNC(=O)C[C@@H]1CC[C@H]2[C@@H](COC[C@@H](O)CN2C(=O)Nc2ccc(C(F)(F)F)cc2)O1	-100*
c1cc(-c2ccc(C3[C@@H]4CN(Cc5nccs5)C[C@H]3N4)cc2)ccn1 (some centres undefined)	5
SMILES	C diff growth
O=C(C[C@@H]1CC[C@H]2[C@@H](COC[C@@H](O)CN2Cc2ccc(Oc3ccccc3)cc2)O1)Nc1nccs1	41
N#Cc1ccc(-c2ccc3c(c2)[C@@H]2[C@@H](CCN2Cc2ccc4c(c2)OCO4)[C@@H](CO)N3)cc1	-102*
CN(C)CCCNC(=O)C[C@H]1CC[C@@H]2[C@H](COC[C@H](O)CN2CC2CCCC2)O1	-1
O=C(NC[C@@H]1CC[C@@H]2[C@@H](CN2S(=O)(=O)c2ccccc2[N+](=O)[O-])O1)C1CCOCC1	-5
COCC#Cc1ccc([C@@H]2[C@H]3CN(Cc4ccccc4F)CCCCN3[C@H]2CO)cc1	2
O=C(Nc1cccc(F)c1)N1CCCCN2[C@H](CO)[C@@H](c3ccc(C#Cc4ccccc4)cc3)[C@@H]2C1	-3
O=C(C[C@@H]1CC[C@@H]2[C@H](COC[C@H](O)CN2C(=O)Nc2ccc(Cl)c(Cl)c2)O1)NCc1ccc(F)cc1	-96*
COCC(=O)N1CC2(C1)[C@@H](c1ccc(C3=CCCC3)cc1)[C@H](CO)N2C(=O)COC	-3
CN1C(=O)c2cc(NS(C)(=O)=O)ccc2OC[C@@H]2O[C@@H](CC(=O)NC3CCCCC3)CC[C@H]21	4
COc1ccc2c3c([nH]c2c1)[C@@H](CO)N(Cc1ccncc1)CC31CN(C(=O)Cc2ccncc2)C1	8
CO[C@H]1CN(C)C(=O)c2ccc(NC(=O)Nc3cc(Cl)cc(Cl)c3)cc2OC[C@@H](C)NC[C@H]1C	-53
CCC(=O)N1CC2(C1)CN(Cc1ccccc1Cl)[C@H](CO)c1[nH]c3cc(OC)ccc3c12	10
O=C(C1CCC1)N1C[C@@H]2N[C@H](C1)C2c1ccc(-c2cccc(F)c2)cc1 (some centres undefined)	35
O=C(C[C@@H]1CC[C@@H]2[C@H](COC[C@H](O)CN2C(=O)Nc2ccc(C(F)(F)F)cc2)O1)NCC1CC1	-54
COc1cc(CN2CC3(CN(C(=O)c4ccc5c(c4)OCO5)C3)c3c(n(C)c4cc(OC)ccc34)[C@H]2CO)cc(OC)c1	3
COc1cc(CN2C[C@@H]3N[C@H](C2)C3c2ccc(-c3ccncc3)cc2)cc(OC)c1 (some centres undefined)	5
COc1ccc(CNC(=O)C[C@H]2C=C[C@H](NC(=O)c3ccc4c(c3)OCO4)[C@H](CO)O2)cc1	0
C[C@@H]1CN([C@@H](C)CO)C(=O)c2cc(NC(=O)Nc3ccc(C(F)(F)F)cc3)ccc2O[C@@H](C)CCCCO[C@H]1CN(C)CC1CCCCC1	-107*
C[C@@H]1CN([C@@H](C)CO)C(=O)c2cccc(NC(=O)Nc3ccccc3)c2O[C@@H]1CN(C)Cc1ccc(C(F)(F)F)cc1	-97*
O=C(CN1CCOCC1)N[C@H]1CC[C@H](CCn2cc(C3CCCC3)nn2)O[C@@H]1CO	-4
COC(=O)C[C@@H]1CC[C@@H]2[C@H](COC[C@@H](O)CN2C(=O)Nc2ccccc2OC)O1	38
COCC(=O)N1[C@H](C(=O)Nc2ccccc2)[C@@H](CO)[C@@H]2Cn3c(ccc(-c4ccccc4)c3=O)[C@@H]21	1
CO[C@@H]1CN(C)C(=O)c2cc(NC(=O)Nc3ccc(Cl)cc3)ccc2OC[C@@H](C)NC[C@@H]1C	-2
